The results in this text go back to PubChem BioAssay (NCI).

Test [1] in a line: NCI Yeast Anticancer Drug Screen. Data for the rad50 strain (AID 155).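 Also: 0% = growth of vehicle-only cultures of the same strain.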 Conditions: S. cerevisiae rad50 strain growth inhibition, active compounds read high. Put shortly: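 Growth of the mutant yeast was measured after compound exposure and referenced to vehicle-treated cultures.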
The nature of test [2]: NCI Yeast Anticancer Drug Screen. Data for the mec2-1 strain (AID 157). The following applies: S. cerevisiae mec2-1 strain, active compounds read high. An outline of the steps: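 Using mec2-1 yeast: add compound, measure growth, express inhibition versus vehicle-treated cultures.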
The nature of test [3]: NCI Yeast Anticancer Drug Screen. Data for the sgs1 mgt1 strain (AID 161).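 Also: 0% = growth of cultures given vehicle only.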 Conditions: S. cerevisiae sgs1 mgt1 strain, active compounds read high. Put shortly:
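Growth of a repair-deficient yeast mutant was monitored after compound treatment and expressed as inhibition relative to vehicle-treated cultures.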

The nature of test [4]: NCI Yeast Anticancer Drug Screen. Data for the cln2 rad14 strain (AID 165).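 Also: 0% = growth equal to vehicle treated cultures.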 Conditions: S. cerevisiae cln2 rad14 strain, active compounds read high. An outline of the steps: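 Yeast strain cln2 rad14, bearing defects in cell cycle control and DNA repair, serves as the test system; values reflect growth inhibition compared with vehicle.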
The nature of test [5]: NCI Yeast Anticancer Drug Screen. Data for the bub3 strain (AID 167). Conditions: S. cerevisiae bub3 mutant strain, active compounds read high. Put shortly: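 Whole-cell yeast assay. The mutant strain was incubated with compounds, and growth inhibition was determined by comparison with vehicle-treated cells.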
The nature of test [6]: NCI Yeast Anticancer Drug Screen. Data for the mlh1 rad18 strain (AID 175). The following applies: S. cerevisiae mlh1 rad18 strain growth inhibition, active compounds read high. Put shortly:
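Steps: expose repair-defective yeast to compound; measure growth; express inhibition against vehicle-treated controls.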

[7] abbreviates: at 5.0 µM (retest, dose inferred, filed as 0.5).
Setting [8] is: at 50.0 µM (retest, dose inferred, filed as 5.0).

Compounds without any hit were thinned out: in the full panel of roughly 79,000, 15% have a hit. Values without a mark were called inactive. Calls of active or inactive are those of the source. Rule as the data show it: active = growth inhibition above about 70%; inactive = the rest.

Take `CC(C)(C)c1ccc(Br)c(CCC(=O)NO)c1`: the growth inhibition in test [1] (setting [7]) was -2%; in test [1] (setting [8]) it was 94% (active); in test [1] (at 50.0 µM) it was 97% (active); in test [2] (setting [7]), -1%; in test [2] (setting [8]), 98% (active); in test [2] (at 50.0 µM), 98.6% (active). Also, the growth inhibition in test [3] (setting [7]) is -15%; in test [3] (setting [8]), 96% (active); in test [3] (at 50.0 µM) it was 97% (active); in test [4] (setting [7]), -3%; in test [4] (setting [8]), 91% (active); in test [4] (at 50.0 µM), 98.7% (active). In addition, the growth inhibition was -1% in test [5] (setting [7]); 96% (active) in test [5] (setting [8]); 97.7% (active) in test [5] (at 50.0 µM); 9% in test [6] (setting [7]); 98% (active) in test [6] (setting [8]); 97.8% (active) in test [6] (at 50.0 µM).

Regarding `CCN(CC)CC(O)CNc1ccc(NCC(O)CCl)c2c1C(=O)c1ccccc1C2=O` (stereo not given), the growth inhibition is 98% (active) in test [1] (setting [7]); 98% (active) in test [1] (setting [8]); 36% in test [1] (at 50.0 µM); 98% (active) in test [2] (setting [7]); 98% (active) in test [2] (setting [8]); -19.1% in test [2] (at 50.0 µM). Also, the growth inhibition in test [3] (setting [7]) is 98% (active); in test [3] (setting [8]), 98% (active); in test [3] (at 50.0 µM), 7.1%; in test [4] (setting [7]), 97% (active); in test [4] (setting [8]), 97% (active); in test [4] (at 50.0 µM) it was 10.8%. The growth inhibition in test [5] (setting [7]) was 97% (active); in test [5] (setting [8]), 97% (active); in test [5] (at 50.0 µM), 12.4%; in test [6] (setting [7]), 99% (active); in test [6] (setting [8]), 99% (active); in test [6] (at 50.0 µM), 19.1%.

`O=C(CCn1[nH]c(=O)c(Cl)c(Cl)c1=O)NNc1ccc([N+](=O)[O-])cc1[N+](=O)[O-]`: the growth inhibition in test [1] (setting [7]) was 4%; in test [1] (setting [8]), 36%; in test [1] (at 50.0 µM), 35.8%; in test [2] (setting [7]), -7%; in test [2] (setting [8]), 2%; in test [2] (at 50.0 µM), -4.7%. The growth inhibition is 1% in test [3] (setting [7]); 18% in test [3] (setting [8]); -12.9% in test [3] (at 50.0 µM); -2% in test [4] (setting [7]); 1% in test [4] (setting [8]); -2.45% in test [4] (at 50.0 µM). The growth inhibition in test [5] (setting [7]) is 1%; in test [5] (setting [8]), 19%; in test [5] (at 50.0 µM), 26.2%; in test [6] (setting [7]), 2%; in test [6] (setting [8]) it was 17%; in test [6] (at 50.0 µM), 88.2% (active).

On to `OC(Cc1cccnc1)(c1ccccc1)c1ccc(Cl)cc1` (stereo not given), for which the growth inhibition in test [1] (setting [7]) is -7%; in test [1] (setting [8]), 69%; in test [1] (at 50.0 µM), 97.5% (active); in test [2] (setting [7]), -3%; in test [2] (setting [8]), 80% (active); in test [2] (at 50.0 µM), 98% (active). The growth inhibition in test [3] (setting [7]) is 6%; in test [3] (setting [8]), 79% (active); in test [3] (at 50.0 µM), 97.3% (active); in test [4] (setting [7]), -1%; in test [4] (setting [8]), 64%; in test [4] (at 50.0 µM), 94.2% (active). Moreover, the growth inhibition in test [5] (setting [7]) was -3%; in test [5] (setting [8]), 77% (active); in test [5] (at 50.0 µM), 97.2% (active); in test [6] (setting [7]), -5%; in test [6] (setting [8]) it was 71% (active); in test [6] (at 50.0 µM), 98% (active).

As for `Cc1ccc(O)c(C(c2cc(C)ccc2O)c2ccccc2Cl)c1`, the growth inhibition was 96% (active) in test [1] (setting [7]); 99% (active) in test [1] (setting [8]); 98.2% (active) in test [1] (at 50.0 µM); 95% (active) in test [2] (setting [7]); 99% (active) in test [2] (setting [8]); 99.5% (active) in test [2] (at 50.0 µM). For the same compound, the growth inhibition in test [3] (setting [7]) was 91% (active); in test [3] (setting [8]) it was 99% (active); in test [3] (at 50.0 µM) it was 99.2% (active); in test [4] (setting [7]) it was 98% (active); in test [4] (setting [8]), 99% (active); in test [4] (at 50.0 µM), 98.6% (active). In addition, the growth inhibition in test [5] (setting [7]) is 85% (active); in test [5] (setting [8]), 99% (active); in test [5] (at 50.0 µM), 98.5% (active); in test [6] (setting [7]), 97% (active); in test [6] (setting [8]), 95% (active); in test [6] (at 50.0 µM) it was 99% (active).

For the compound `O=c1ssc(=Nc2ccc(Cl)cc2)n1-c1ccc(Cl)cc1`, the growth inhibition was 77% (active) in test [1] (setting [7]); 99% (active) in test [1] (setting [8]); 98.5% (active) in test [1] (at 50.0 µM); 57% in test [2] (setting [7]); 99% (active) in test [2] (setting [8]); 99.4% (active) in test [2] (at 50.0 µM). Besides, the growth inhibition in test [3] (setting [7]) is 95% (active); in test [3] (setting [8]) it was 99% (active); in test [3] (at 50.0 µM), 98.2% (active); in test [4] (setting [7]) it was 16%; in test [4] (setting [8]), 99% (active); in test [4] (at 50.0 µM), 87.9% (active). Also, the growth inhibition is 74% (active) in test [5] (setting [7]); 99% (active) in test [5] (setting [8]); 99.5% (active) in test [5] (at 50.0 µM); 30% in test [6] (setting [7]); 99% (active) in test [6] (setting [8]); 98% (active) in test [6] (at 50.0 µM).

As for `COC(=O)C(=[N+]=[N-])C(=O)c1ccc(Cl)cc1`, the growth inhibition was 2% in test [1] (setting [7]); 30% in test [1] (setting [8]); 81% (active) in test [1] (at 50.0 µM); 2% in test [2] (setting [7]); 13% in test [2] (setting [8]); 96.2% (active) in test [2] (at 50.0 µM). The growth inhibition was 2% in test [3] (setting [7]); 40% in test [3] (setting [8]); 50.7% in test [3] (at 50.0 µM); 0% in test [4] (setting [7]); 19% in test [4] (setting [8]); 44.4% in test [4] (at 50.0 µM). The growth inhibition in test [5] (setting [7]) was -14%; in test [5] (setting [8]) it was -14%; in test [5] (at 50.0 µM), 28.9%; in test [6] (setting [7]) it was -3%; in test [6] (setting [8]), 18%; in test [6] (at 50.0 µM) it was 40.5%.

As to `O=C1/C(=N/N=C(c2ccccc2)c2ccccc2)c2ccccc2-c2ccccc21`, the growth inhibition in test [1] (setting [7]) was 7%; in test [1] (setting [8]), 65%; in test [1] (at 50.0 µM), 60.9%; in test [2] (setting [7]), 1%; in test [2] (setting [8]), 14%; in test [2] (at 50.0 µM), 0.45%. Further, the growth inhibition is -1% in test [3] (setting [7]); 23% in test [3] (setting [8]); -2.6% in test [3] (at 50.0 µM); 2% in test [4] (setting [7]); -5% in test [4] (setting [8]); 0.15% in test [4] (at 50.0 µM). The growth inhibition in test [5] (setting [7]) is 7%; in test [5] (setting [8]), 27%; in test [5] (at 50.0 µM), 8.5%; in test [6] (setting [7]) it was 7%; in test [6] (setting [8]), 44%; in test [6] (at 50.0 µM), 72.3% (active).

For `Clc1ccc2nc3c(c(N4CCCCC4)c2c1)CCCC3`, the growth inhibition in test [1] (setting [7]) is 7%; in test [1] (setting [8]), 99% (active); in test [1] (at 50.0 µM), 98.8% (active); in test [2] (setting [7]), 4%; in test [2] (setting [8]), 99% (active); in test [2] (at 50.0 µM) it was 99.2% (active). Further, the growth inhibition in test [3] (setting [7]) was 13%; in test [3] (setting [8]), 99% (active); in test [3] (at 50.0 µM), 99.4% (active); in test [4] (setting [7]), 2%; in test [4] (setting [8]), 99% (active); in test [4] (at 50.0 µM), 99.2% (active). Besides, the growth inhibition was 0% in test [5] (setting [7]); 99% (active) in test [5] (setting [8]); 97% (active) in test [5] (at 50.0 µM); 11% in test [6] (setting [7]); 98% (active) in test [6] (setting [8]); 99.2% (active) in test [6] (at 50.0 µM).

For the compound `O=[N+]([O-])c1ccc(-c2cccc(Cl)c2)c([N+](=O)[O-])c1`, the growth inhibition in test [1] (setting [7]) is 6%; in test [1] (setting [8]) it was 98% (active); in test [1] (at 50.0 µM), 99.3% (active); in test [2] (setting [7]), -3%; in test [2] (setting [8]), 99% (active); in test [2] (at 50.0 µM) it was 99% (active). Also, the growth inhibition in test [3] (setting [7]) was 13%; in test [3] (setting [8]) it was 99% (active); in test [3] (at 50.0 µM) it was 99.2% (active); in test [4] (setting [7]) it was -17%; in test [4] (setting [8]) it was 98% (active); in test [4] (at 50.0 µM) it was 91% (active). The growth inhibition in test [5] (setting [7]) is 9%; in test [5] (setting [8]), 99% (active); in test [5] (at 50.0 µM), 98.8% (active); in test [6] (setting [7]), 2%; in test [6] (setting [8]) it was 98% (active); in test [6] (at 50.0 µM), 97.9% (active).
